# About 83,000 compounds went through this panel and 20% of them were active in at least one assay; those are over-represented in the sample as a whole.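 The test compound was applied at a single concentration to cells in 96-well plates for 48 hours, and percent growth was recorded.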 A number with no mark means an inactive call. Active and inactive are the calls of the source. The calls were made as follows: active = growth percent below 10; inactive = the rest.
# What was measured:
# Assay in all cases: NCI-60 one-dose screen, 48 h (100 = growth as untreated, 0 = no growth, -100 = all killed)
# Conditions in all cases: 10 µM unless noted
# DU-145 prostate = test system: DU-145 prostate
# K-562 leukemia = test system: K-562 leukemia
# MALME-3M melanoma = test system: MALME-3M melanoma
# MDA-MB-231 breast = test system: MDA-MB-231 breast
# RXF 393 renal = test system: RXF 393 renal
# SF-268 CNS = test system: SF-268 CNS
# SF-295 CNS = test system: SF-295 CNS
# SF-539 CNS = test system: SF-539 CNS
# UACC-257 melanoma = test system: UACC-257 melanoma
# M14 melanoma = test system: M14 melanoma
# HCT-15 colon = test system: HCT-15 colon
# HT29 colon = test system: HT29 colon
# SNB-75 CNS = test system: SNB-75 CNS
# SNB-19 CNS = test system: SNB-19 CNS
# U251 CNS = test system: U251 CNS
# PC-3 prostate = test system: PC-3 prostate
# SK-MEL-5 melanoma = test system: SK-MEL-5 melanoma
# UACC-62 melanoma = test system: UACC-62 melanoma
# LOX IMVI melanoma = test system: LOX IMVI melanoma
# SK-MEL-28 melanoma = test system: SK-MEL-28 melanoma
SMILES,growth (DU-145 prostate),growth (K-562 leukemia),growth (MALME-3M melanoma),growth (MDA-MB-231 breast),growth (RXF 393 renal),growth (SF-268 CNS),growth (SF-295 CNS),growth (SF-539 CNS),growth (UACC-257 melanoma),growth (M14 melanoma),growth (HCT-15 colon),growth (HT29 colon),growth (SNB-75 CNS),growth (SNB-19 CNS),growth (U251 CNS),growth (PC-3 prostate),growth (SK-MEL-5 melanoma),growth (UACC-62 melanoma),growth (LOX IMVI melanoma),growth (SK-MEL-28 melanoma)
COc1ccc2c(O)cc3c(c2c1)[C@H](CCl)CN3C(=O)c1cc2cc(NC(=O)CCN3CCOCC3)ccc2[se]1,-0.877% (active),70.1%,-88% (active),-58.4% (active),-88.4% (active),-42.7% (active),-77.7% (active),-64.4% (active),-47.5% (active),-71.1% (active),0% (active),-39.8% (active),-87.8% (active),-76.2% (active),-85.7% (active),74.1%,-85.9% (active),-76.4% (active),-62.5% (active),-58.7% (active)
COc1ccc(C(=O)/C=C/c2ccc(C)cc2)cc1S(N)(=O)=O,47.3%,3.04% (active),96.9%,58.9%,74.4%,72.4%,91.3%,25%,83.2%,71.1%,22.8%,45.7%,82.7%,14.5%,17.1%,50.4%,82.2%,61.2%,28.8%,98.1%
O=C(NS(=O)(=O)c1ccccc1)n1cc(-c2ccncc2)c(-c2cc(O)cc(Cl)c2)n1,112%,78%,15.3%,90.4%,112%,108%,110%,86.5%,70.8%,32.1%,95.9%,98.4%,82.6%,115%,104%,95%,98.9%,39.3%,92.8%,67.6%
CCOC(=O)c1cc(C(=O)c2cc(OC)cc(OC)c2)n2ccccc12,53.8%,15.8%,31.8%,55.8%,49.6%,46.8%,26.1%,44.8%,43.9%,3.55% (active),25.6%,10.1%,20.5%,41.7%,38.6%,40.4%,27.4%,30.9%,38.1%,67.3%
C=C(C)[C@@H]1CC[C@]2(COC(=O)c3cccnc3)CC[C@]3(C)[C@H](CC[C@@H]4[C@@]5(C)CCCN(C(=O)c6cccnc6)C(C)(C)[C@@H]5CC[C@]43C)[C@@H]12,44%,13.7%,69.1%,52.7%,56.1%,45.5%,40.9%,46.4%,19.9%,41.5%,24.9%,32.3%,53.3%,47.1%,25.6%,14.6%,2.5% (active),28.4%,21.3%,51.3%
Cc1ccc(C(F)(F)F)cc1N1CCN(C(=O)[C@H]2C[C@H]2c2ccc(C(F)(F)F)nc2)CC1,105%,78.1%,94%,91.3%,92.8%,91.3%,94.7%,88.6%,92.7%,97.5%,93.2%,79.8%,92.2%,90.5%,94.2%,77.7%,81.6%,74.8%,96.2%,100%
COC(=O)CCc1c(/C=C2\N=C(c3ccc[nH]3)C=C2OC)[nH]c(C)c1C(=O)OCc1ccccc1,29.9%,6.23% (active),-5.75% (active),-12.6% (active),-15.9% (active),21.4%,-30.4% (active),-16.9% (active),9.69% (active),-24.7% (active),-1.22% (active),9.15% (active),-17.6% (active),39.3%,3.55% (active),6.14% (active),-52.4% (active),-29.2% (active),-52.7% (active),16.8%
